ssDAF-12 act: S. stercoralis DAF-12 activation, primary screen; 1% of 370,000 active; AID 652126; activation, % at 6.8 µM; HEK293 ssDAF-12/GRIP1 lit1-tk-luc reporter, luminescence; % of 3 µM dafachronic acid response;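 active means activation above the mean over all tested compounds plus 3 SD, cut at about 0.9% in these data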;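 further: 0% = DMSO-only wells and 100% = 3 µM delta7-dafachronic acid wells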
DAX1 inh-1: blocks DAX1 repression of SF-1 activated StAR promoter; 1.1% of 370,000 active; AID 652010; inhibition, % at 6.8 µM; HEK293T StAR-luciferase reporter, SF-1/DAX-1 repression relief;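 active means inhibition above the mean over all tested compounds plus 3 SD, cut at about 3.6% in these data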;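 further: 0% = DAX-1 cells with DMSO and 100% = cells lacking DAX-1 with DMSO; higher inhibition means more luminescence from relief of DAX-1 repression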
hcDAF-12 act: H. contortus DAF-12 activation, primary screen; 1.4% of 370,000 active; HEK293 hcDAF-12 lit1-tk-luc reporter, luminescence; 0% DMSO, 100% Δ7-dafachronic acid; activation, % at 6.8 µM;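 active means activation above the mean of all tested compounds plus 3 SD, cut at about 5.5% in these data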;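 further: 100% = response to 3 µM Δ7-dafachronic acid high control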
DAX1 inh-2: inhibitors of human orphan nuclear receptor DAX1 (NR0B1) | 0.99% of 340,000 active | P51843 | AID 504766 | inhibition, % at 6.75 µM | HEK293 Gal4-DAX1 luciferase reporter, luminescence;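 active means inhibition above the mean over all tested compounds plus 3 SD, cut at about 4.2% in these data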;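 further: 0% = DAX1-transfected cells with DMSO and 100% = empty-vector control cells with DMSO; inhibition shows as a rise in luminescence from relieved DAX1 repression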
hgDAF-12 ag: hgDAF-12 agonism, primary luciferase screen. 1.8% of 370,000 active. AID 687014. activation, % at 6.8 µM. HEK293 GAL4-hgDAF12 UAS-luciferase reporter, agonist luminescence; normalized to butyrate control;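 active means activation above a cutoff set at the mean of all screened compounds plus 3 SD, cut at about 10% in these data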;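 further: 0% = DMSO wells and 100% = sodium butyrate wells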
LXR ag: LXR-beta agonism as hcDAF-12 counter-screen. activation, % at 6.8 µM. shares compounds with hcDAF-12 act. HEK293 Gal4-LXR tk-luc reporter, luminescence, 24 h; normalized: DMSO 0%, positive control 100%. 3,400 tested, under 10 active. AID 743027;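 active means mean percent activation of the reporter above a cutoff set as the average over tested compounds plus their standard deviation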
Target sequence (P55055 whole entry, looked up, the tested form may be a part): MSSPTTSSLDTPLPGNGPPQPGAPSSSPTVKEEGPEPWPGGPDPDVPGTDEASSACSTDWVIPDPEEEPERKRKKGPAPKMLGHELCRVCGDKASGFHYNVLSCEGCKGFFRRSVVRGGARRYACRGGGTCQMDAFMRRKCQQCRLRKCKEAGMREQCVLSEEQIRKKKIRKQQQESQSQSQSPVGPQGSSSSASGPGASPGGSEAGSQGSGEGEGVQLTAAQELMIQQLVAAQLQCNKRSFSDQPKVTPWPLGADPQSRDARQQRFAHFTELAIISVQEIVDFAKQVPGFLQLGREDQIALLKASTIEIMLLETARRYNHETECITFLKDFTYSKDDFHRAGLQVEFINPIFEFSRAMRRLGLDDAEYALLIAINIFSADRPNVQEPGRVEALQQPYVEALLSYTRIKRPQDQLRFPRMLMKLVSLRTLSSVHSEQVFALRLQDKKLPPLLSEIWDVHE
hcDAF12 ag: hcDAF-12 agonism, confirmation assay | 61% of 3,400 active | HEK293 hcDAF-12 lit1-tk-luc reporter, luminescence; % of Δ7-dafachronic acid response | activation, % at 6.8 µM | shares compounds with hcDAF-12 act;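 active means mean activation across triplicate tests above the threshold derived from the earlier primary screen, cut at about 5.5% in these data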;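 further: 0% = DMSO only wells and 100% = 3 µM Δ7-dafachronic acid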
Numbers without * were called inactive; / = not tested or not shown. A selection: hits, their analogues and other compounds. The true share with any hit is near 4.1%.

SMILES | ssDAF-12 act | DAX1 inh-1 | hcDAF-12 act | DAX1 inh-2 | hgDAF-12 ag | LXR ag | hcDAF12 ag
COCCCN1C(=O)[C@H](CC(=O)N2CCSCC2)[C@]2(C(=O)OC)CCCCC=C12 | -1 | 0 | 0 | / | 1 | / | /
O=C(O)CC(=O)Nc1ccccc1 | 0 | -1 | 0 | 1 | -1 | / | /
COc1cccc(C=NNc2nc3ccccc3s2)c1OC | 0 | 3.6* | 7.6* | 6.8* | 13* | 1 | 3
Nc1cccc(C2=Nc3cccc4cccc(c34)N2)c1 | 0 | 1 | 8.5* | 0 | 4 | 0 | 5.7*
CCOC(=O)c1sc(NC(=O)c2cccs2)nc1C | 1.9* | 1 | 11* | 2 | 6 | 1 | 6.3*
CCCC#Cc1ccc2c(c1)COc1c3ccccc3nn1-2 | 2.6* | 4.1* | 11* | 5.5* | 17* | 2 | 12*
CN1CCN(c2ccccc2NC(=S)NC(=O)c2cc3ccccc3o2)CC1 | -1 | 0 | -1 | 0 | 0 | / | /
Cc1nc2ccccc2nc(C)c1=NO | 1.0* | 4.1* | 8.6* | 4 | 12* | 0 | 4
CC(=O)NC(CCS(C)(=O)=O)C(=O)Nc1ccccc1C (stereo unspecified) | -1 | -1 | -2 | 1 | -1 | / | /
CCc1cccc(NC(=S)Nc2cccc3ccccc23)c1 | 0 | -1 | 7.4* | 1 | 2 | 0 | 5.9*
COc1ccc(C(=O)C2CCCN(Cc3cc(C)c(O)c(C)c3)C2)c(OC)c1 (stereo unspecified) | -1 | -1 | 0 | 1 | 0 | / | /
Cc1c(C(=O)Nc2ccccn2)oc2c(Cl)cccc12 | 2.0* | 0 | 8.8* | 4 | 2 | 0 | 6.5*
CCOC(=O)c1sc(NC(=O)c2ccc(C)o2)nc1C | 0 | 4 | 8.8* | 1 | 11* | 1 | 8.6*
Cc1ccc(-c2cc(=O)c3cc(C)ccc3[nH]2)cc1 | 1 | 1 | 7.0* | -2 | 8 | 1 | 7.0*
COc1ccc(C)cc1NC(=O)n1ncc2cc(Cl)ccc21 | 1 | 0 | 7.4* | 0 | 4 | 0 | 3
Cc1cccc(NC(=O)C2CCN(c3ncccn3)CC2)c1C | -1 | -2 | 2 | / | 0 | / | /
Cc1ccc2oc(C(=O)N(C)Cc3ccc(C)o3)c(C)c2c1 | -1 | 0 | -3 | 0 | 2 | / | /
Fc1ccccc1-c1nc(-c2ccc(-c3nn[nH]n3)cc2)no1 | -1 | 1 | 2 | 4 | 6 | / | /
C=CCn1c(SCC(=O)Nc2ccc(-c3nc4ccc(C)cc4s3)cc2)nnc1-c1ccncc1 | -1 | 2 | 7.0* | 0 | 13* | 0 | 2
O=S1(=O)c2c(cccc2N2CCSCC2)Oc2ccccc2CN1Cc1cn(Cc2cccc(F)c2)nn1 | -1 | -2 | -2 | / | -1 | / | /
COC(=O)C1=C(C)N(Cc2ccccc2)C(=S)NC1c1cccc(Br)c1 (stereo unspecified) | -1 | 1 | 1 | / | 5 | / | /
COc1cc2c(cc1OC)[C@@H](NC(=O)c1ccncc1)[C@H](C)[C@H]2c1ccccc1 | -2 | 0 | 0 | / | -1 | / | /
O=C(Cc1nnc(NC(=O)c2ccccc2)s1)N/N=C/c1ccco1 | 1.3* | 1 | 7.5* | -1 | 2 | 0 | 0
C/C(=N/NC(=O)c1cccs1)c1cccs1 | 0 | 2 | 6.9* | 7.1* | 13* | 1 | 4
C=CCN1C(=O)[C@H](CC(=O)N2CCN(C(=O)C3CC3)CC2)[C@@]2(C(=O)OCC)CCCC=C12 | -1 | -1 | -1 | / | 3 | / | /
SMILES | ssDAF-12 act | DAX1 inh-1 | hcDAF-12 act | DAX1 inh-2 | hgDAF-12 ag | LXR ag | hcDAF12 ag
Cc1nc2ccc(Cl)cc2nc(C)/c1=N\O | 1.0* | 2 | 7.7* | 5.3* | 11* | 0 | 6.3*
COc1ccc2cc(CCNC(=O)c3cc4ccccc4o3)c(=O)[nH]c2c1 | -1 | -3 | -1 | -1 | -3 | / | /
CCOC(=O)[C@]12CCCC=C1N(Cc1ccc(OC)cc1)C(=O)[C@@H]2CC(=O)N1CCCCC1 | -1 | -1 | -1 | / | -2 | / | /
COC(=O)[C@H]1C[C@@]2(CC=C(C)C)c3ccccc3N(C(=O)OC(C)(C)C)[C@H]2N1C(=O)OC(C)(C)C | -1 | / | -2 | / | 0 | / | /
Cc1ccsc1/C=N/N=C/c1sccc1C | 1.6* | 3 | 11* | 2 | 17* | 2 | 14*
Cc1cccc(N=Nc2c(O)[nH]c3ccc(Br)cc23)c1 | 1 | 0 | 12* | 1 | 7 | 0 | 6.3*
N/C(=N\OC(=O)c1ccccc1Cl)c1ccccn1 | 0 | 3 | 7.0* | -4 | -2 | 2 | 11*
Nc1cc2c(cc1Cl)-c1ccccc1C2 | 0 | 0 | 7.5* | 4 | 12* | 0 | 4
O=C(c1cccs1)n1ccc2ccc(-c3ccc4ccn(Cc5ccccc5)c4c3)cc21 | 1 | 2 | 0 | / | 0 | / | /
COc1ccc(-n2c(SCC(=O)Nc3ccc(S(=O)(=O)Nc4nccs4)cc3)nnc2-c2ccco2)cc1 | -1 | 0 | -2 | / | -4 | / | /
Fc1ccc(NC(=S)Nc2cccc3ccccc23)cc1F | 0 | 1 | 4 | 1 | 2 | / | /
Cc1cccc(/C=N/c2sc3c(c2C#N)CCN(Cc2ccccc2)C3)c1O | 1 | 0 | 14* | 3 | 0 | 0 | 6.7*
COc1ccc(OCCNC(=O)c2ccccc2Cl)cc1 | 0 | 0 | -1 | -1 | 2 | / | /
COC(=O)[C@]12C[C@H](CC(=O)NCC34CC5CC(CC(C5)C3)C4)C(=O)N(Cc3ccccc3)C1=C[C@H](C(C)(C)C)O[C@@H]2C | -1 | -1 | 0 | / | -2 | / | /
O=C1NC(c2cccc(C(F)(F)F)c2)c2c(-c3ccccc3)n[nH]c21 (stereo unspecified) | -1 | -1 | -1 | / | 0 | / | /
COc1cc(/C=C/c2nnc3c4ccccc4ncn23)cc(OC)c1OC | -2 | -2 | -4 | -2 | -4 | / | /
CCCc1nc2c3ccccc3ccn2c1Cc1cccc(Cl)c1 | 1 | 2 | 6.7* | / | 12* | 1 | 7.1*
CCOC(=O)[C@@]12CCCC3=C1N(CCC3)C(=O)[C@H]2CC(=O)NCCCCc1ccccc1 | -1 | 0 | -1 | / | -3 | / | /
Cc1cc(C)c(S(=O)(=O)/N=C2\C=C(NS(=O)(=O)c3ccccc3)C(=O)c3ccccc32)c(C)c1 | 0.9* | 0 | 8.0* | -1 | 0 | 0 | 1
Cc1ccc(-c2nc3n(n2)Cc2ccccc2-3)cc1 | 2.4* | 3 | 16* | -3 | 8 | 2 | 20*
COC(=O)[C@H]1C[C@]2(C(C=C(C)C)S(=O)(=O)c3ccccc3)c3ccccc3N[C@H]2N1 (stereo partly specified) | -2 | / | 1 | / | 1 | / | /
CC(=O)Nc1c(-c2ccc3ccccc3c2)nc2ccccn12 | 1.9* | 2 | 7.6* | 4.2* | 9 | 1 | 7.3*

Screening results deposited in PubChem by The Scripps Research Institute Molecular Screening Center.
